From the supplement of paper PMC11732987, “Enantioselective OTUD7B fragment discovery through chemoproteomics screening and high-throughput optimisation” (Communications Chemistry, 2025)

Legend:
Test in all cases: log2 ratio of Biotin-Ahx-Ub-VS probe labelling (fragment/DMSO); higher = less target engagement (more negative = stronger competition), active = hit call of the paper (q ≤ 0.05, log2 ratio ≤ -1)
Conditions in all cases: compound concentration: 200 uM; treatment time: 3 h
USP42 = biological target: T1, USP42 (UniProt Q9H9J4)
T1 sequence (whole entry): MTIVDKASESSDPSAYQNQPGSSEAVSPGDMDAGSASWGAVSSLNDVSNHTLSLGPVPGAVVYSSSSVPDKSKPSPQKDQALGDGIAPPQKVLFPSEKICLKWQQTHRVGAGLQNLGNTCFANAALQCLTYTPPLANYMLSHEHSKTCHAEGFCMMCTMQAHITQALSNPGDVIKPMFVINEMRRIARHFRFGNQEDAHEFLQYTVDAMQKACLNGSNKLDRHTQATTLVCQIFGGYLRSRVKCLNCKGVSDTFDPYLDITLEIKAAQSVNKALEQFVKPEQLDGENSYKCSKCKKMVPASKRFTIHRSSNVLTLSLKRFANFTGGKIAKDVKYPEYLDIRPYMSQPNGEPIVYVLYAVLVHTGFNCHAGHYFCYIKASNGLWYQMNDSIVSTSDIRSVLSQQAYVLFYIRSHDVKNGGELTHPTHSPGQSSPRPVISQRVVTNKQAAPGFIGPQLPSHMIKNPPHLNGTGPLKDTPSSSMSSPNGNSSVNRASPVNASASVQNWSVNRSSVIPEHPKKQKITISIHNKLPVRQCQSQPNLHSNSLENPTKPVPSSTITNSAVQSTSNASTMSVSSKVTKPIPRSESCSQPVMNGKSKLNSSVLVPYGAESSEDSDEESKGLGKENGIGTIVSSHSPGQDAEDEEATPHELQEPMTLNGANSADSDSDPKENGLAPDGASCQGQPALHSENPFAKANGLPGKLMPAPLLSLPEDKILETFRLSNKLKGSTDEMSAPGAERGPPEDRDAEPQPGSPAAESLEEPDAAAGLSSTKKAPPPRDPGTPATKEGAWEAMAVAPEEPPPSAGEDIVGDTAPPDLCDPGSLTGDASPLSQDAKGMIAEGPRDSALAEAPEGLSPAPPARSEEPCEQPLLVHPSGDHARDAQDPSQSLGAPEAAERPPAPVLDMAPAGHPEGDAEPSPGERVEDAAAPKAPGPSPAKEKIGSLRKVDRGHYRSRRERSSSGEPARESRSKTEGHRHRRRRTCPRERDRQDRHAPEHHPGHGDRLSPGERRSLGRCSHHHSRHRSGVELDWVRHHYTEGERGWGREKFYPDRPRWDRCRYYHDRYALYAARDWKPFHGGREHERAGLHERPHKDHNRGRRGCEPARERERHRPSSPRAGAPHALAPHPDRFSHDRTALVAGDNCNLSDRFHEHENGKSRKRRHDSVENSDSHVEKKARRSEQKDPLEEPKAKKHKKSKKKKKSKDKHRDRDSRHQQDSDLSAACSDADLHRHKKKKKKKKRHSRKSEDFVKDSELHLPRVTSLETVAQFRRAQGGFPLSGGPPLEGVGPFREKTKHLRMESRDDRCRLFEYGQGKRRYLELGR
Outline: (§1)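 HEK293T lysate in Tris/CHAPS/IGEPAL buffer with protease inhibitors (495 µg per sample) was given fragment at 200 µM or vehicle for 3 h, in triplicate. It then received Biotin-Ahx-Ub-VS at 0.5 µM final for 1 h. Labelled DUBs were NeutrAvidin-enriched, digested with LysC and trypsin, and run by diaPASEF LC-MS/MS. Values are average log2 fragment/vehicle ratios by unpaired t-test on global-median-normalised Spectronaut quantities of proteins with ≥2 unique peptides.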

USP46 = USP46 (UniProt P62068)
Chain of USP46 (P62068 whole entry): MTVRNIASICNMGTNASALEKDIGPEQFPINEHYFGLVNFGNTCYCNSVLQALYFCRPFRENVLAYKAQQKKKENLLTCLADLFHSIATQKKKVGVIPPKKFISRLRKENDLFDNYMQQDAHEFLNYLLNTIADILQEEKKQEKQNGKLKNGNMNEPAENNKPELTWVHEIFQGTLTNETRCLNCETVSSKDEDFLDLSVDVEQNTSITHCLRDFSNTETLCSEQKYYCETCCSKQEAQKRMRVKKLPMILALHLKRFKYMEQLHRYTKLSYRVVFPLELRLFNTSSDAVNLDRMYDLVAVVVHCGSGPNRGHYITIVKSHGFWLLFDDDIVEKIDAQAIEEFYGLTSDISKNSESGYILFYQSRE
Outline: as §1

USP47 = biological target: T2, USP47 (UniProt Q96K76)
T2 sequence (whole entry): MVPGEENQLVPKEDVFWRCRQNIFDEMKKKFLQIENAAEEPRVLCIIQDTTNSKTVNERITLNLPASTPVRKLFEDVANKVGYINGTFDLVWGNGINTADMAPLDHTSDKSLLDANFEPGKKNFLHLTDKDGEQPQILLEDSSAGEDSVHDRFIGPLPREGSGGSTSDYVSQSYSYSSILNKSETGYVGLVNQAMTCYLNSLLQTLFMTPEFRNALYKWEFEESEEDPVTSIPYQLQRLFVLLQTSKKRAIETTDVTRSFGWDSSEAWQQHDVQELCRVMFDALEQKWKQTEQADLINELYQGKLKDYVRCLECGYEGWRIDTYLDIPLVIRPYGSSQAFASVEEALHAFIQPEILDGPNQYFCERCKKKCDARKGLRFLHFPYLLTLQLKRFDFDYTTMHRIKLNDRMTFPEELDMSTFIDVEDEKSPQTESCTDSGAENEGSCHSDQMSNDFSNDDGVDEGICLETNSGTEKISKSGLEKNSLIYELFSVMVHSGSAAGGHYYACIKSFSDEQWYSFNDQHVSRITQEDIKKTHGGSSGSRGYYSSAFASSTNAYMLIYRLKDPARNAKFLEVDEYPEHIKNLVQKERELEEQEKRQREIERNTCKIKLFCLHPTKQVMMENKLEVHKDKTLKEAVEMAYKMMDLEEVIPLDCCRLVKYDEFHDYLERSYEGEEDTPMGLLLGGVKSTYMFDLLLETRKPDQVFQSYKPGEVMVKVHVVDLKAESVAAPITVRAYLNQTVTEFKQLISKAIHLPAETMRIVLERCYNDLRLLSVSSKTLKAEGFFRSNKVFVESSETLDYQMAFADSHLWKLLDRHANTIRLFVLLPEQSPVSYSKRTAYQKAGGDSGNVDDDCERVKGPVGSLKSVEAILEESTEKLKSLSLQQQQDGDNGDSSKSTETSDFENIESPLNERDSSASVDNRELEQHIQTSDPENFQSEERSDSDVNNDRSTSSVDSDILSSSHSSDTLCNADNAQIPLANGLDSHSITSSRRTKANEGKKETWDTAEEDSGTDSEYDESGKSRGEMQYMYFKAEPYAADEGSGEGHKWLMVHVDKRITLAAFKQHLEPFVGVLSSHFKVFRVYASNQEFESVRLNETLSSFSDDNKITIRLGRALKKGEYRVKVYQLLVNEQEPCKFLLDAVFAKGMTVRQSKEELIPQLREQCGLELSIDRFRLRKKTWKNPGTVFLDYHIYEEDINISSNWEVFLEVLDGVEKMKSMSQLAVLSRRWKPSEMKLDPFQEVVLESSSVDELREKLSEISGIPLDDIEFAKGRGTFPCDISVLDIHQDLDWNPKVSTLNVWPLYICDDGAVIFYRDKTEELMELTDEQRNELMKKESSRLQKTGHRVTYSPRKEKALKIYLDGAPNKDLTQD
Outline: as §1

USP48 = biological target: T3, USP48 (UniProt Q86UV5)
T3 sequence (whole entry): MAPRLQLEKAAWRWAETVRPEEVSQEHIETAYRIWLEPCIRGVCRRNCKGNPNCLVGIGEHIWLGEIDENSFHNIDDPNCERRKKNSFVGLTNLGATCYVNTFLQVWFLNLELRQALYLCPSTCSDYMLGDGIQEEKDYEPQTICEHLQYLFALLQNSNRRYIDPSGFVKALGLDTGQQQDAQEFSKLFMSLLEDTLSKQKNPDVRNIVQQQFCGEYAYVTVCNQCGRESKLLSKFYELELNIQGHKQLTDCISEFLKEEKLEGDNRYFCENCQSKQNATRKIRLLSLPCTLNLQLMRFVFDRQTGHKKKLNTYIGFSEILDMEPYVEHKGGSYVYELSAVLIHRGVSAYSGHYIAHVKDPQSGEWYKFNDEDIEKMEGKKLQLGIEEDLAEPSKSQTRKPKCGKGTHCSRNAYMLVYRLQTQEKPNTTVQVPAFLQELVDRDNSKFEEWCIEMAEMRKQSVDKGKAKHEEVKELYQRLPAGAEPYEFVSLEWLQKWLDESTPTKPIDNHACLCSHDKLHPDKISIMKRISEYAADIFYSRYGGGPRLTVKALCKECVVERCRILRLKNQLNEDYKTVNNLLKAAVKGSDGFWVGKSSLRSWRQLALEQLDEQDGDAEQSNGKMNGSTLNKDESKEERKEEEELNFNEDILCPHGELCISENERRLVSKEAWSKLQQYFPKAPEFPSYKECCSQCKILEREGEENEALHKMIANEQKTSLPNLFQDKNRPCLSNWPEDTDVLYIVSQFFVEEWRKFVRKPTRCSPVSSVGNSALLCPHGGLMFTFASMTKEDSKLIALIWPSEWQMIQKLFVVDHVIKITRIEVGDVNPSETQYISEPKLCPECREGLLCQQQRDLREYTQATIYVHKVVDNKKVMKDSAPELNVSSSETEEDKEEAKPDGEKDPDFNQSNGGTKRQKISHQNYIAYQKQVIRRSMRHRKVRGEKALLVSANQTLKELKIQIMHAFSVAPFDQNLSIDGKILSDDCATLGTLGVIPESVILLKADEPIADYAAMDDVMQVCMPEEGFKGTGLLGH
Outline: as §1

USP5 = biological target: T4, USP5 (UniProt P45974)
T4 sequence (whole entry): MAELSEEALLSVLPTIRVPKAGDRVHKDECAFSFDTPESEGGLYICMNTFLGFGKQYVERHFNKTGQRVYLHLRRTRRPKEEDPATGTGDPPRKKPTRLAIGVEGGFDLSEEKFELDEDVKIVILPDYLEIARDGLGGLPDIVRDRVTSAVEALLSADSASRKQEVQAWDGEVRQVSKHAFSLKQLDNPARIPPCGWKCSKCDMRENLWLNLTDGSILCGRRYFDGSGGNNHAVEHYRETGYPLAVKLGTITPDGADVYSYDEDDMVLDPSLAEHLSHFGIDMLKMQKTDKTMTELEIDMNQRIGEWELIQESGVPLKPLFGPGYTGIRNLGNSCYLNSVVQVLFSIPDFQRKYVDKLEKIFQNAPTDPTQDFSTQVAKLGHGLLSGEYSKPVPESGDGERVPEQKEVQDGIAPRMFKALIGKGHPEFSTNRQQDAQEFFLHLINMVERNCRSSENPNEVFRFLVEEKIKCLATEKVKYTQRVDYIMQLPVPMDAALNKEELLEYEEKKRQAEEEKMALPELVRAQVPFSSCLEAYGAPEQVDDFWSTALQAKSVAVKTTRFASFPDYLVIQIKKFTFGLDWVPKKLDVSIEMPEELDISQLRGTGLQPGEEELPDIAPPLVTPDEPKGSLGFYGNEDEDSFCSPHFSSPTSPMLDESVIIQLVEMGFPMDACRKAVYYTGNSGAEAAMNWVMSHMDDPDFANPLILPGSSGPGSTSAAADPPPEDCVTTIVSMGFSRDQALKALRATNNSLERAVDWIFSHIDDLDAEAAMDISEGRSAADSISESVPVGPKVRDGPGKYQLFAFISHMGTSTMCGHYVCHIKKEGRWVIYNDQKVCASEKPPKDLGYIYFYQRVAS
Outline: as §1

USP54 = USP54 (UniProt Q70EL1)
Chain of USP54 (Q70EL1 whole entry): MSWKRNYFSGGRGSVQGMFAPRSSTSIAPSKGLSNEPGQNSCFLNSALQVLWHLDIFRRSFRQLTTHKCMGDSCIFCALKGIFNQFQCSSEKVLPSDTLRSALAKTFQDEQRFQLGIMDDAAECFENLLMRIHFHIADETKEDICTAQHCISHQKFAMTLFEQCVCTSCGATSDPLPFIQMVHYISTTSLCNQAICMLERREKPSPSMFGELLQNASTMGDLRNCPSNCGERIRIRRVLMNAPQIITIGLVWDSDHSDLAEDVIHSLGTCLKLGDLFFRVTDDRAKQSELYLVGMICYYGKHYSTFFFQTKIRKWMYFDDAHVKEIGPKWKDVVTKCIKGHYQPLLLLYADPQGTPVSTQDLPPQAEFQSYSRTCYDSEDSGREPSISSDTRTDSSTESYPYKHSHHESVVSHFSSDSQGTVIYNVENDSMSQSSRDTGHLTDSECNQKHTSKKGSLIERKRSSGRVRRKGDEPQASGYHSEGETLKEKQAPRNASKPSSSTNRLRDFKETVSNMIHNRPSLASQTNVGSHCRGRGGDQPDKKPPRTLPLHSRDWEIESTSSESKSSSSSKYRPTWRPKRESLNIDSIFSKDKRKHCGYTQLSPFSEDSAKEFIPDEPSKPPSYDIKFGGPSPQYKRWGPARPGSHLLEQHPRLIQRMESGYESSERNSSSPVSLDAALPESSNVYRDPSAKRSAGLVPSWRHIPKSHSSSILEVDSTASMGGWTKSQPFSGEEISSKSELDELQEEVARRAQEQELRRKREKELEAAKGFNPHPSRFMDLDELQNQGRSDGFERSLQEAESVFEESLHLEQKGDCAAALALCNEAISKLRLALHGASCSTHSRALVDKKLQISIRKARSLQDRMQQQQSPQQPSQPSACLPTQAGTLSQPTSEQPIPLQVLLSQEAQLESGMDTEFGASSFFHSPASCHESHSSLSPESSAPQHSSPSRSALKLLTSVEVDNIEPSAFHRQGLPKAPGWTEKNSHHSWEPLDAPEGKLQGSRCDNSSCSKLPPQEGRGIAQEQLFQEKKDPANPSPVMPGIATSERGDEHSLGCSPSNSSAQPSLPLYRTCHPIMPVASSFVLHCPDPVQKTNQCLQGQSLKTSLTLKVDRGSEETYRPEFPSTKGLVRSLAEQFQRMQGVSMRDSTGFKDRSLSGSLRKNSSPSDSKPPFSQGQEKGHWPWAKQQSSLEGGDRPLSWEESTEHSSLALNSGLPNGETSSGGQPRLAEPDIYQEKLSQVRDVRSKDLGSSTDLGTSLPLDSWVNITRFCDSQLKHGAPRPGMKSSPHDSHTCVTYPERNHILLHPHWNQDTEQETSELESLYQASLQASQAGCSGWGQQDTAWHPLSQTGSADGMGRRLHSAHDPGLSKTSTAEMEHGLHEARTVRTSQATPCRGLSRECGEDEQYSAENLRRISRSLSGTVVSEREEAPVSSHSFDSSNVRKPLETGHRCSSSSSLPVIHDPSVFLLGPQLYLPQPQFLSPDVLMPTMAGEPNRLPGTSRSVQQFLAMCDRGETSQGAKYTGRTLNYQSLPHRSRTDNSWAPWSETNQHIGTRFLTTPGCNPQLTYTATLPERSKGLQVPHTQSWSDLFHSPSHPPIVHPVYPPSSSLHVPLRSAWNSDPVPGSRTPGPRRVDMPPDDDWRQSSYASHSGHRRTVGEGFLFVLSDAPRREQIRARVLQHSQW
Outline: as §1

USP7 = USP7 (UniProt Q93009)
Outline: as §1

USP8 = biological target: T5, USP8 (UniProt P40818)
T5 sequence (whole entry): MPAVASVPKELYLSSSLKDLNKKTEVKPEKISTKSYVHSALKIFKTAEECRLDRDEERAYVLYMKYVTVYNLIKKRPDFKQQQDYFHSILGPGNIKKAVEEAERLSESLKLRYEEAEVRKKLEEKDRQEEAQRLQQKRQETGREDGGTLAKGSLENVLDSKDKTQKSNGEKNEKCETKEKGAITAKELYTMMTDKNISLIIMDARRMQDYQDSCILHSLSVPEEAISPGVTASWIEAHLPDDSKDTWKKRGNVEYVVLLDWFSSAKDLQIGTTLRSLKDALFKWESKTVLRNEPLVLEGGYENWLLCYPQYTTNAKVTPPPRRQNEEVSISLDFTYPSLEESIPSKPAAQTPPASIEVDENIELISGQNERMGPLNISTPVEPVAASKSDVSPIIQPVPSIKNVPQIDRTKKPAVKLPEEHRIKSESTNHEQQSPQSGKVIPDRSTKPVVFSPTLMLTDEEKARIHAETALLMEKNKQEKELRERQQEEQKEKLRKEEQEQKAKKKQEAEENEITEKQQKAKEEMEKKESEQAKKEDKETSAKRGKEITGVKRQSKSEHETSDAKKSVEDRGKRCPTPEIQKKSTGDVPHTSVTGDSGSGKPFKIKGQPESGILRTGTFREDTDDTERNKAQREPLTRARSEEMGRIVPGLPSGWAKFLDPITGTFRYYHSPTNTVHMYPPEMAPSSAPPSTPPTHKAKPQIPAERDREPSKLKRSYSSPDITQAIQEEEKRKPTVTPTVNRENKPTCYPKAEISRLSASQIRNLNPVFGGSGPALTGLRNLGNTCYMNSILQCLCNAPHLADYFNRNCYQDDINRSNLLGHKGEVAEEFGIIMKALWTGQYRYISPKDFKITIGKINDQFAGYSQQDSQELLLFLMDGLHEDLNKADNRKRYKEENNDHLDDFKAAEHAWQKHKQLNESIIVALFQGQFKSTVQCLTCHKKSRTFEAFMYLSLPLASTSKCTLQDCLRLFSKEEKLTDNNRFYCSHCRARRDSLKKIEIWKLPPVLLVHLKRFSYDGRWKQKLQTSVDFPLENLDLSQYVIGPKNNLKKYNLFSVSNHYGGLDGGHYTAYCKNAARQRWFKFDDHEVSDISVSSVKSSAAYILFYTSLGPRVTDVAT
Outline: as §1

USP9X = USP9X (UniProt Q93008)
Chain of USP9X (Q93008 whole entry): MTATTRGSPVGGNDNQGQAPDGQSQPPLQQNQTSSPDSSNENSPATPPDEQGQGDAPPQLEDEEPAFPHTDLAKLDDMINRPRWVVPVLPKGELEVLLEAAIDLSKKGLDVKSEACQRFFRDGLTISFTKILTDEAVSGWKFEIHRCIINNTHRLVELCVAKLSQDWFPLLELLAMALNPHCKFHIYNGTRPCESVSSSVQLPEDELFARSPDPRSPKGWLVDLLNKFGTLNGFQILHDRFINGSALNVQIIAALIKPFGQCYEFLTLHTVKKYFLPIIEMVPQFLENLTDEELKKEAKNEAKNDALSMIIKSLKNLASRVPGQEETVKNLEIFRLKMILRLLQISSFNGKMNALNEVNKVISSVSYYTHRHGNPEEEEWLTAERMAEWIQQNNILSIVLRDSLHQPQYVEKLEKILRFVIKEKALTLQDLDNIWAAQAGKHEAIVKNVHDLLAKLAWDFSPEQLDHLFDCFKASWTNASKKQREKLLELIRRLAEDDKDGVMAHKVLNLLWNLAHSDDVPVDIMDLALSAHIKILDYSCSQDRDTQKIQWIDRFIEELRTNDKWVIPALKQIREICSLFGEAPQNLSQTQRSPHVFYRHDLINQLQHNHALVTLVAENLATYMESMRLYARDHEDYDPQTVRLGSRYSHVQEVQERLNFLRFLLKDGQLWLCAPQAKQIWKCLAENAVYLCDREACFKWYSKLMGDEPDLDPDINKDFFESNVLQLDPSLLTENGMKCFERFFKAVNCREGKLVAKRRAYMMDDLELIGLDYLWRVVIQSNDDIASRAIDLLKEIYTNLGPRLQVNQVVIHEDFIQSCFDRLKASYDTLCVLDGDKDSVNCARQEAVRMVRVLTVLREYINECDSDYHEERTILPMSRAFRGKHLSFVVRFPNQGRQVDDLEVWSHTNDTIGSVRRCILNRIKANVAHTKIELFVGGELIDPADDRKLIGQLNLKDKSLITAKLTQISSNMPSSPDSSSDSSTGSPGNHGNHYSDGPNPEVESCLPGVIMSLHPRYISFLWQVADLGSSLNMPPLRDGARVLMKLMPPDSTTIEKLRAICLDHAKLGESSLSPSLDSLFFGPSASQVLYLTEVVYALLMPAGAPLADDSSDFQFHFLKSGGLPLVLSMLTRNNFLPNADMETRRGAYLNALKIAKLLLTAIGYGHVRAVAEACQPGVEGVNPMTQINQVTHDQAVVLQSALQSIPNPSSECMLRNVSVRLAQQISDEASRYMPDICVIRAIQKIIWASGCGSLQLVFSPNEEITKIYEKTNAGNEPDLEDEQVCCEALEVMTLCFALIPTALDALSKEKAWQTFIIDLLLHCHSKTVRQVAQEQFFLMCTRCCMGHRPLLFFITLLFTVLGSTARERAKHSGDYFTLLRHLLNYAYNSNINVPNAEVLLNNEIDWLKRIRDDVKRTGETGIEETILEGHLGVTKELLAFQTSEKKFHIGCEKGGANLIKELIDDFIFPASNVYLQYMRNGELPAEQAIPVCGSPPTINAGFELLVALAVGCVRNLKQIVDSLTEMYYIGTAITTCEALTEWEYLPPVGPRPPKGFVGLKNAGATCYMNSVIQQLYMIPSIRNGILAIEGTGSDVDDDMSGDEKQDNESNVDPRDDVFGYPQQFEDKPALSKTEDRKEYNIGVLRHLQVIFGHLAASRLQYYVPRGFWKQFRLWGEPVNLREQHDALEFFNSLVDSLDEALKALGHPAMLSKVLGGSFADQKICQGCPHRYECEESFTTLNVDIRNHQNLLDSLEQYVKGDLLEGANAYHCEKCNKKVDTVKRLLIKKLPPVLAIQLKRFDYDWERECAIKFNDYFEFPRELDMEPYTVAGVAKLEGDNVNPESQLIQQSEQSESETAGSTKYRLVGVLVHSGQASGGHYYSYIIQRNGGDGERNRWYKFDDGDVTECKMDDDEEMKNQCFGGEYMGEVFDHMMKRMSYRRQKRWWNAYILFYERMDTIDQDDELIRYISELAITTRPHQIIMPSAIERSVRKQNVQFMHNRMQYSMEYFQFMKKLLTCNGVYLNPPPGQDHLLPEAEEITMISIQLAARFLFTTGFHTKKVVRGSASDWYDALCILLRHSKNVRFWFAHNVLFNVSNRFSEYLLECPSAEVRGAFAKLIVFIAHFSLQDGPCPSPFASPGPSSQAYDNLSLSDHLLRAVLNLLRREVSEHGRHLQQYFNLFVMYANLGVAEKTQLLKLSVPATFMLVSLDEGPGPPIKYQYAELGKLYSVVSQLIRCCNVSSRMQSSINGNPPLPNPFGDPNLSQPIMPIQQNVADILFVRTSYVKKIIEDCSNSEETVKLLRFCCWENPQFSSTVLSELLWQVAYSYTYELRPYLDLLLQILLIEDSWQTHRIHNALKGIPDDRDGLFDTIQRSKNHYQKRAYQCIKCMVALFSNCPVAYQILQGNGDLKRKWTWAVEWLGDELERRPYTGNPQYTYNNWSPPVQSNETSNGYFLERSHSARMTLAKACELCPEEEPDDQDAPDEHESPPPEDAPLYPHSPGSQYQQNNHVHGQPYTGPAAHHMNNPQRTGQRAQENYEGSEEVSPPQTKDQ
Outline: as §1

UniProt O00487 = biological target: UniProt O00487
Chain of UniProt O00487 (O00487 whole entry): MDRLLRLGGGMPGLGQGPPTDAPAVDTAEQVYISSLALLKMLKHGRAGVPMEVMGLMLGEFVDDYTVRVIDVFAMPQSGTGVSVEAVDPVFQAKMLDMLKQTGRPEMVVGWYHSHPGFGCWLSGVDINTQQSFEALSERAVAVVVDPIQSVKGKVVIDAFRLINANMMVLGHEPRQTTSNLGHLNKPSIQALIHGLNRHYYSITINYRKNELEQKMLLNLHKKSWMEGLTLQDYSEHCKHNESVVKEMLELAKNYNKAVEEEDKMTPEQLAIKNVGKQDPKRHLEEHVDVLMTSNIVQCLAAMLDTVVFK
Outline: as §1

Measured: log2 ratio of Biotin-Ahx-Ub-VS probe labelling

Cc1nc(CNC(=O)CCl)c2ccccn12.Cl
inactive: USP42 0.298 | USP46 0.0871 | USP47 -0.0462 | USP48 0.164 | USP5 0.133 | USP54 -0.0547 | USP7 -0.157 | USP8 -0.312 | USP9X -0.222 | UniProt O00487 0.0442
